# Screening results (PubChem BioAssay)
# NadD block = inhibitors of S. aureus NadD, primary screen, biochemical, colorimetric, uHTS. inhibition, % at 20 µM. actives 0.78% (n = 360,000). AID 602399, 2012. purified NadD enzyme, colorimetric absorbance read-out; in the data active = inhibition above about 26%
# PP1 counter = PP1-alpha phosphatase inhibitors, primary screen, counter-screen for PP5 inhibitor project, biochemical, fluorescence, OMFP substrate, single point | Serine/threonine-protein phosphatase PP1-alpha catalytic subunit (Homo sapiens), P62136 | inhibition, % at 6.7 µM | purified PP1alpha | actives 0.9% (n = 320,000);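 active = inhibition above the mean inhibition of all tested compounds plus 3 SD, computed separately for each screening campaign, cut at about 15% in these data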
# B2AR ag = beta2AR agonists driving receptor internalization, primary screen, cell-based, FAP fluorogen, flow cytometry | Am2.2-beta2AR cells | response, % (concentration not given with the values) | AID 504454, 2011 | actives 0.43% (n = 340,000) | Beta-2 adrenergic receptor (Homo sapiens), P07550;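 active = response above a set limit, near 3 SD of response in nonfluorescent compounds, cut at about 42% in these data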
# GRK2 inh = compounds blocking aptamer binding on GRK2 – biochemical, human GRK2, bead flow cytometry, HTS, primary screen. inhibition of aptamer binding, % at 10 µM. Beta-adrenergic receptor kinase 1 (Homo sapiens), P25098. actives 0.59% (n = 330,000). AID 488847, 2010. FAM-aptamer displacement from GRK2;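 active = inhibition of aptamer binding above 40%, roughly 3 SD of noise, on plates passing a quality check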;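 also: median bead fluorescence of bound FAM aptamer so fluorescent compounds give negative values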
# Target sequence (P25098 whole entry, looked up): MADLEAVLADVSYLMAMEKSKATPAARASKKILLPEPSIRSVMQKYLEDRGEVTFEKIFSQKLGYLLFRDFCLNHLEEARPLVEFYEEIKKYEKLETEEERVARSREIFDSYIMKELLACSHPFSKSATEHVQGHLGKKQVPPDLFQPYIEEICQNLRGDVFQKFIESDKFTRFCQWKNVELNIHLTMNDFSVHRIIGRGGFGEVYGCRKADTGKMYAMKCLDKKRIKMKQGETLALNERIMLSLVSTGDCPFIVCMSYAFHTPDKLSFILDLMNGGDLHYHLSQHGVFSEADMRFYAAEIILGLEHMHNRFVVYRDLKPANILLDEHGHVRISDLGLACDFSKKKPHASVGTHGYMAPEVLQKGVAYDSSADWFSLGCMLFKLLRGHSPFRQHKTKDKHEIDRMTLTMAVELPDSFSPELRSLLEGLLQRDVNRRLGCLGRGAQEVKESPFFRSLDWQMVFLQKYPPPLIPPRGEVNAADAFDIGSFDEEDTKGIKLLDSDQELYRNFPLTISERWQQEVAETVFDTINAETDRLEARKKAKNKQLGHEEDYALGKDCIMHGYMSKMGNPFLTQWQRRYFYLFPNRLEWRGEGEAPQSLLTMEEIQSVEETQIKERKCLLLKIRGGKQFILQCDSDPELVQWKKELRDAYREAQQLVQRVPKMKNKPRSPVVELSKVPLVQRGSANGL
# Exocytosis inh = LAMP-1 surface exposure blockers, TALL-104 cells – cell-based, flow cytometry, MLPCN library, primary screen; AID 651702, 2012; inhibition, % at 10 µM; actives 0.66% (n = 360,000); TALL-104 LAMP-1 surface exposure; cells stimulated with thapsigargin and PMA;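 active = inhibition above about 55%, limit read from the data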
# GRK2 inh confirm = GRK2 aptamer-displacing inhibitors, retest, confirmation, biochemical, cherry pick 1, bead flow cytometry; shares compounds with GRK2 inh; bead-bound GRK2, FAM-aptamer displacement; aptamer displacement, % at 10 µM; actives 4% (n = 2,000); AID 504451, 2011;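 active = aptamer displacement above 40%, near three times the noise of non-fluorescent compounds, on plates passing quality checks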;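 also: negative values mostly reflect intrinsic compound fluorescence rather than true enhancement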
# Aptamer quench = quenches fluorescent RNA aptamer, GRK2 hit artifact; fluorescence change (kMESF span), kMESF (no concentration beside the values); Fluorescent RNA aptamer beads, quenching, flow cytometry; hits give high values; 110 tested, under 10 active; shares compounds with GRK2 inh; AID 504521;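 active = compounds whose bead fluorescence drops by more than 37 kMESF across the dose range, marking them as dye quenchers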
# Aptamer quench SP = quenches fluorescent RNA aptamer, GRK2 hit artifact; shares compounds with GRK2 inh; Carboxyfluorescein RNA aptamer on beads, flow cytometry quenching; hits give low values; fluorescence response (% of DMSO), % at 10 µM; 2,000 tested, under 10 active; AID 504580;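 active = compounds that quench the bead-bound fluorescent RNA probe, cutting fluorescence to under half of the solvent control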;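 also: counterscreen run without GRK2 so only probe quenching by compound is measured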
# GRK2 CP2 = GRK2 aptamer-displacing inhibitors, hit retest, confirmation, biochemical, cherry pick 2, bead flow cytometry; 360 tested, under 10 active; inhibition of aptamer binding, % at 10 µM; bead-bound GRK2, FAM-aptamer displacement; AID 504782, 2011; shares compounds with GRK2 inh;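 active = inhibition of aptamer binding above 40%, about triple the noise seen with nonglowing compounds, on plates passing quality control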;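 also: negative values mostly come from compounds that fluoresce themselves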
# FAM quench SP = quenches fluorescent RNA aptamer, GRK2 hit artifact; 360 tested, under 10 active; carboxyfluorescein RNA aptamer beads, flow cytometry quenching; hits give low values; fluorescence response vs DMSO, % at 10 µM; shares compounds with GRK2 inh;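 active = response vs DMSO under 50%, meaning signal dropped by over half, treated as fluorescence quencher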;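 also: labelled aptamer on streptavidin beads without GRK2 as a quench counter-screen; 100% = bead fluorescence of DMSO wells and lower means quenching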
# * hit, by the source's call; nt = no result shown. Rows were chosen to be rich in hits. Some 2.9% of all compounds tested hit in one or more screens of this group.
SMILES,NadD block,PP1 counter,B2AR ag,GRK2 inh,Exocytosis inh,GRK2 inh confirm,Aptamer quench SP,others
COCC(=O)N1CCC(n2nccc2NC(=O)CCOc2ccccc2)CC1,-10.4,0.6,8.2,4.0,-2.3,nt,nt,
CCCCn1nnnc1C1(C)CCC(=O)N1CCCN1CCOCC1 (centres undefined),0.7,nt,nt,nt,-1.6,nt,nt,
O=C(NC1CCCc2ccccc21)c1cccc(S(=O)(=O)N2CCN(c3ccccc3)CC2)c1 (centres undefined),20.3,15.4*,0.1,2.0,-2.6,0.9,127.5,
CC(C)(C)OC(=O)NCc1ccc(NC(=O)c2nc[nH]c2C(=O)NCCCNC(=O)c2[nH]cnc2C(=O)Nc2ccc(CNC(=O)OC(C)(C)C)cc2)cc1,17.3,nt,3.9,1.0,-15.2,nt,nt,
COc1cccc(C2=NO[C@@H]3C(=O)N(c4ccc5c(c4)OCCO5)C(=O)[C@H]23)c1OC,-6.4,-1.9,-3.0,3.0,0.4,nt,nt,GRK2 CP2=1.1;FAM quench SP=102.0
CCc1nc2ccc(C(=O)N(CC)CCN(C)C)cn2c1N(C)Cc1nccs1,2.9,nt,nt,nt,1.2,nt,nt,
Cc1c(N2C(=O)c3ccc(Br)cc3C2=O)c(=O)n(-c2ccccc2)n1C,-1.6,-4.3,-12.2,1.0,-3.5,nt,nt,
Cc1nc2ccccc2c(=O)n1NC(=O)c1cccc([N+](=O)[O-])c1,-1.8,-1.3,-2.6,98.0*,0.6,-9.6,96.0,
O=C(CSc1ccccn1)Nc1ccc(NC(=O)CSc2ccccn2)cc1,-7.8,1.6,-6.8,3.0,-2.0,nt,nt,
O=C(CCN1CCOCC1)N1CCc2c([nH]c3ccccc23)C1c1cccc(Cl)c1 (centres undefined),2.5,0.5,1.4,0.0,-1.1,0.9,92.6,
CC1(C)C(C=C(Cl)Cl)C1C(=O)Nc1ccc([N+](=O)[O-])cc1 (centres undefined),nt,3.1,nt,0.0,nt,nt,nt,
O=C(O)c1ccc(/C=N/Nc2nc3ccccc3[nH]2)cc1,-2.7,-6.7,26.2,95.0*,-1.2,-14.3,148.8,
Cc1ccc2sc(C)[n+](CCO)c2c1,-2.6,-1.0,-3.1,100.0*,-2.4,-1.8,97.5,
Brc1cc(Br)c2nc(-c3cccs3)ccc2c1,9.0,-1.5,-5.2,0.0,-1.6,nt,nt,
CC1CC(C)CN(S(=O)(=O)c2ccc(C(=O)N3CCN(c4ccccc4)CC3)cc2)C1 (centres undefined),0.6,-4.4,-0.7,2.0,-1.2,3.9,95.2,
COc1ccc(OC)c(NC(=O)CCS(=O)(=O)c2cc3c(cc2C)NC(=O)CO3)c1,-9.3,-0.5,13.3,0.0,10.4,nt,nt,GRK2 CP2=-3.3;FAM quench SP=106.0
O=C(Nc1ccncc1)c1cccc2ccccc12,1.4,-1.5,-4.3,49.0*,3.5,0.4,93.9,
Oc1nc(Nc2ccccc2)sc1/C=C1\C=Nc2ccccc21,0.9,2.3,29.5,45.0*,3.9,-0.9,98.0,
COc1ccc(CCNC(=O)C2CCC(CNS(=O)(=O)c3ccccc3)CC2)cc1OC (centres undefined),nt,-2.7,nt,1.0,nt,nt,nt,
CN1CCOC(=O)/C1=N/Nc1cc(Cl)ccc1Cl,-4.8,-3.0,-0.7,57.0*,2.2,-5.6,96.4,
NC(=O)c1cc[n+](CC2=C(C(=O)O)N3C(=O)[C@@H](NC(=O)C(c4ccccc4)S(=O)(=O)[O-])[C@H]3SC2)cc1 (some centres undefined),15.8,4.8,-4.1,85.0*,-3.4,98.6*,96.5,Aptamer quench=-7.8
COc1cccc(/C=N/NC(=O)CC2C(=O)NN=C2C)c1O (centres undefined),-2.3,0.0,-8.3,66.0*,2.5,2.2,97.0,
Cc1c(C(=O)N2CCCCC2)nn(-c2ccc(Cl)cc2)c(=O)c1C#N,-0.2,0.3,-5.3,2.0,-4.7,nt,nt,
O=C(c1cccc(S(=O)(=O)N2CCc3ccccc32)c1)N1CCN(c2ccccc2)CC1,-1.9,nt,5.2,nt,6.4,6.5,91.9,
CCOC(=O)C1CCN(S(=O)(=O)c2ccc3c(c2)NC(=O)C(C)S3)CC1 (centres undefined),-1.5,-3.0,13.6,2.0,-10.9,nt,nt,
SMILES,NadD block,PP1 counter,B2AR ag,GRK2 inh,Exocytosis inh,GRK2 inh confirm,Aptamer quench SP,others
Fc1ccc2cc(-c3ccccc3F)ncc2c1,-2.7,nt,-2.0,100.0*,2.5,nt,nt,GRK2 CP2=-32.7;FAM quench SP=103.0
COc1ccc(CCN2CCCn3c2nc2c3c(=O)n(CC(N)=O)c(=O)n2C)cc1OC,-5.2,nt,-17.3,2.0,-10.2,nt,nt,
C/C(=N\NC(=O)c1cccs1)c1ccc2ccccc2c1,-0.4,0.2,4.4,12.0,1.0,0.8,101.8,
COc1ccc(CNC(=O)CN2C(=O)NC(C)(c3ccc(Cl)cc3)C2=O)cc1 (centres undefined),-7.3,1.1,-4.9,54.0*,3.8,-0.5,102.1,
Cc1cccc(N2CCN(C(=O)CCC(=O)N3CCOc4ccc(Cl)cc43)CC2C)c1 (centres undefined),-1.3,-1.6,-5.3,2.0,0.5,nt,nt,
O=C(Cn1nc(CNc2ccc(Br)cc2)[n+]2c1CCCCC2)c1ccc([N+](=O)[O-])cc1,7.6,8.3,9.1,86.0*,-1.7,-27.6,94.0,
CC(C)N1CCCC(C)(C(=O)Nc2ccccc2)C1 (centres undefined),-4.6,nt,nt,nt,0.5,nt,nt,
CN(C)c1ccc2nc3ccc(=[N+](C)C)cc-3sc2c1,2.1,-1.8,0.8,57.0*,-7.4,32.0,59.1,
COc1ccccc1N1CCN(C(=O)c2ccc(S(=O)(=O)N3CCCCCC3)cc2)CC1,-0.8,-0.9,4.8,1.0,-0.6,-1.9,97.1,
Cc1coc2c(C)c3oc(=O)c(CCC(=O)NCCCN4CCOCC4)c(C)c3cc12,-3.8,-3.8,1.1,0.0,0.1,-0.8,97.0,
Cc1sc(NC(=O)CSc2n[nH]c(N)n2)c(C#N)c1C,12.7,nt,7.9,nt,17.9,nt,nt,
O=C(CCc1ccc(Oc2cc([N+](=O)[O-])cc([N+](=O)[O-])c2)cc1)N1CCCCCC1,-1.1,2.6,1.5,1.0,1.1,nt,nt,
Cc1nc(SCC(=O)O)c(C#N)c2c1CCCC2,-2.2,-17.7,0.6,82.0*,10.7,15.4,101.2,
CC1(C(=O)NNC(=O)c2cccc([N+](=O)[O-])c2)CC1(Br)Br (centres undefined),12.7,-2.9,-26.8,40.0,-12.8,-4.0,101.5,
